# Reference: PubChem BioAssay (Tox21)
# Inconclusive results are not listed. Calls of active or inactive are those of the source. Calls follow the shape of the dose curve; as a rule, active = well fitted cell-killing curve with a large enough effect in the repeat runs; inconclusive = weak or mixed curves, or effect the other way; inactive = flat fitted curve, though single readings scatter.
# Experiment: qHTS assay to identify small molecule antagonists of the estrogen receptor alpha (ER-alpha) signaling pathway using the BG1 cell line in the presence of 0.1 nM 17-beta-estradiol - cell viability counter screen (AID 1259241); also: nearly all actives have a fitted effect of over 40% in size
# Settings: VM7Luc4E2 (BG1) viability, CellTiter-Fluor protease, 22 h, 0.1 nM estradiol agonist added; series mostly up to 92.4 µM
# Excerpt: National Center for Advancing Translational Sciences [NCATS]
# NIH Chemical Genomics Center [NCGC]
# U.S. Environmental Protection Agency [EPA]
# National Institutes of Environmental Health Sciences [NIEHS]
# National Toxicology Program [NTP]
# U.S. Food and Drug Administration [FDA]
# Estrogen receptor (ER), a member of the nuclear hormone receptor plays an important role in development, metabolic homeostasis and reproduction. Two subtypes of ER, ER-alpha and ER-beta, have similar expression patterns with some uniqueness in both types. Endocrine disrupting chemicals (EDCs) and their interactions with steroid hormone receptors like ER causes disruption of normal endocrine function. Therefore, it is important to understand the effect of environmental chemicals in ER signaling pathway. For identifying ER antagonists, VM7Luc4E2 cell line was used to screen against Tox21 compound libraries.
# VM7Luc4E2 cell line (provided by Denison MS, University of California) endogenously express full-length ER-alpha and is stably transfected with a plasmid containing four estrogen responsive elements (ERE) upstream of a luciferase reporter gene. The current screening for identification of ER-alpha inhibitors against Tox21 compound libraries used lower concentration (0.1 nM) of 17beta-Estradiol as a stimulator. The cytotoxicity of the Tox21 compound libraries against VM7Luc4E2 cell line was tested by measuring live-cell protease activity using CellTiter-Fluor assay in the same wells.
# Tox21 Assay Protocol Summary:
# VM7Luc4E2 cells were cultured in phenol red free assay medium containing 10% charcoal stripped FBS for 5 days prior to the assay. The cells were dispensed at 4,000 cells/well in 4 uL of assay medium into white wall/solid-bottom 1536-well plates (Corning Life Sciences, Corning, NY) using a Multidrop Combi (ThermoFisher Scientific, Waltham, MA) dispenser. After the assay plates were incubated at 37C and 5% CO2 for 24 hr, 23 nL of compounds dissolved in DMSO, positive controls or DMSO only was transferred to the assay plates by a Pintool station (Kalypsys, San Diego, CA). The transfer of compounds was followed by the addition of 1 uL of 0.1 nM (final concentration) agonist (17beta-Estradiol)/assay medium using a Flying Reagent Dispenser (FRD, Aurora Discovery, San Diego, CA). The plates were incubated at 37C and 5% CO2 for 22 hr. For cytotoxicity assay, 1 uL of CellTiter-Fluor reagent (Promega Corporation, Madison, WI) was added to each well using the FRD and after 30 min incubation at 37C and 5% CO2, The fluorescence intensity was measured using ViewLux plate reader (PerkinElmer, Shelton, CT).
row,Structure (SMILES),outcome
1,CCCN1CCC[C@@H]2Cc3nc(N)ncc3C[C@H]21,inactive
2,C=CCc1cc(OC)c2c(c1)OCO2,inactive
3,Clc1ccc(C(Cl)(Cl)Cl)cn1,inactive
4,O=C(O)c1c(Cl)ccc2cc(Cl)cnc12,inactive
5,CC(C)[N+](C)(CCC(C(N)=O)(c1ccccc1)c1ccccc1)C(C)C,inactive
6,O=C(O)C(Br)(Br)Br,inactive
7,S=C=S,inactive
8,CCC1(CC)C(=O)C=CNC1=O,inactive
9,C[C@@H](N)[C@@H](O)c1ccccc1,inactive
10,CCOC(=O)N(C)N=O,inactive
11,N[C@@H](Cc1ccc(Oc2cc(I)c(O)c(I)c2)c(I)c1)C(=O)O,inactive
12,O=C(Cl)OCc1ccccc1,inactive
13,CCC1(c2ccccc2)C(=O)N(COC)C(=O)N(COC)C1=O,inactive
14,CN(C)C1CCCCC1,inactive
15,CCNc1nc(NCC)nc(SC)n1,inactive
16,CCN[C@H](C)Cc1cccc(C(F)(F)F)c1,inactive
17,CCCC(C)(COC(N)=O)COC(N)=O,inactive
18,CCC(C)(C#N)N=NC(C)(C#N)CC (stereo not given),inactive
19,CC[C@H](O)C(C[C@H](C)N(C)C)(c1ccccc1)c1ccccc1,inactive
20,Oc1ccc2c3c1O[C@H]1[C@@H](O)C=C[C@H]4[C@@H](C2)NCC[C@@]341,inactive

row,Structure (SMILES),outcome
1,CNC(=O)O/N=C(/CSC)C(C)(C)C,inactive
2,CC(C)(C)C(=O)Cl,inactive
3,CCN[C@@H](C)Cc1cccc(C(F)(F)F)c1,inactive
4,NCC1(CC(=O)O)CCCCC1,inactive
5,CCCOC(=O)Cc1ccc(OCC(=O)N(CC)CC)c(OC)c1,inactive
6,CCCCCCCCSC(=O)Oc1cc(Cl)nnc1-c1ccccc1,inactive
7,Cl/C=C/CCl,inactive
8,COc1cc(CCN)cc(OC)c1OC,inactive
9,ClCOCCl,inactive
10,Cc1cc(OC(=O)N(C)C)nn1C(=O)N(C)C,inactive
11,COC(=O)c1ccccc1CS(=O)(=O)NC(=O)Nc1nc(OC)cc(OC)n1,inactive
12,O=C(Cl)C(Cl)Cl,inactive
13,CCc1cc(OC)c(C[C@H](C)N)cc1OC,inactive
14,NC1(c2ccccc2)CCCCC1,inactive
15,CCOC(=O)CC(SP(=S)(OC)OC)C(=O)OCC (stereo not given),inactive
16,COc1cccc([C@@]2(O)CCCC[C@@H]2CN(C)C)c1,inactive
17,C(COCC1CO1)OCC1CO1 (stereo not given),inactive
18,NNC(N)=O,inactive
19,C[C@]12C=CC(=O)C=C1CC[C@@H]1[C@@H]2CC[C@@]2(C)[C@H]1CC[C@]2(C)O,inactive
20,Clc1nc(Cl)nc(Nc2ccccc2Cl)n1,inactive
